H9c2 protect – myocardial damage modulation in H9c2 cells | H9c2 cardiomyocytes, H2O2 injury protection, ATPLite, 2 h | protection from H2O2 cell death, % at 20 µM | 0.63% of 360,000 active;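 active = compounds giving at least 50% protection of heart cells from peroxide-induced death in the single-dose screen, raw or plate-pattern-corrected value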
CR mimetic SO – lowers age-related superoxide in aged yeast cells; superoxide response (% of plate mean), % at 10 µM; S. cerevisiae aged cells, superoxide DHE fluorescence; hits give low values; AID 2690; 0.18% of 330,000 active;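 active = superoxide response under a set limit, about three screen SD below normal, cut at about 65% in these data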;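 note: yeast aged for seven days with compound at 30 °C before DHE staining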
pCIP destab – p/CIP protein destabilization; F442A p/CIP-EGFP cells, EGFP fluorescence, 16 h; decrease of EGFP signal, % at 10 µM; 0.01% of 290,000 active;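 active = EGFP signal decrease of at least 30% at 10 µM or well 3 SD below plate mean, unless failing retest; inactive = the rest, including hits failing retest or dose response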
V-ATPase pH – yeast V-ATPase proton transport regulation by pHLuorin | S. cerevisiae, pHLuorin cytosolic pH fluorescence | response, % at 10 µM | 0.37% of 350,000 active | AID 504577; in the data active = response mostly above about 7.3%, no sharp cut-off; inactive = mostly below about 5.4%; note: actives read high
HSV augment – increases HSV replication in cells; HSV replication augmentation in cells, fold increase; maximum fold increase; 0.005% of 220,000 active; in the data active = maximum fold increase above about 1.5; inconclusive = no clear call, values can overlap the other calls; tested in PC3 cells
MIN6 prolif – MIN6 beta-cell proliferation induction; MIN6 cells proliferation, ATPlite luminescence, 48 h; cells starved in 0.2% serum; 100% = growth in 10% serum; AID 2380; 0.29% of 330,000 active; proliferation, % at 10 µM;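 active = compounds whose signal lies at least 3.5 SD above the mean of all wells on their plate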
Large screens that a line does not name were inactive. Shown are actives, neighbours in structure and some others; about 1.4% of the full set was active somewhere.

COc1ccnc(Oc2ccc(F)cc2)c1C(=O)N/C=N/OCc1ccc(Cl)cc1Cl	H9c2 protect 51
CC(C)N1C(=O)/C(=C\c2nc3ccccc3c(=O)[nH]2)c2ccccc21	H9c2 protect 85.2 (no result: MIN6 prolif)
Cc1oc2c(O)c(O)ccc2c(=O)c1-c1ccc(Cl)cc1	H9c2 protect 72.3 (no result: HSV augment)
CC(C)(C)c1ccc(OCCn2nc(C(=O)O)c3ccccc3c2=O)cc1	none (no result: HSV augment)
CCn1c(C)nc2cc(C(=O)n3cc(C(=O)c4cc(F)ccc4O)cn3)ccc21	none (no result: H9c2 protect, CR mimetic SO, V-ATPase pH, HSV augment, MIN6 prolif)
O=C(Nc1cccc(Cl)c1)c1nc[nH]c1C(=O)NCCCCNC(=O)c1[nH]cnc1C(=O)Nc1cccc(Cl)c1	H9c2 protect 74 (no result: pCIP destab, HSV augment)
COc1cc(-c2cc(NC(C)=O)c3ncc(-c4ccccc4)n3c2)cc(OC)c1OC	H9c2 protect 70.2 (no result: CR mimetic SO, pCIP destab, V-ATPase pH, HSV augment, MIN6 prolif)
CC(C)NC(=O)/C(C#N)=C/c1ccc(N(C)C)o1	HSV augment inconclusive
Cc1nnc(SCC(=O)Nc2ccc(N3CCOCC3)cc2)n1Cc1ccccc1	V-ATPase pH 23.1 (no result: pCIP destab, HSV augment)
Cc1cc(C(=O)N/N=C/c2c(CO)cnc(C)c2O)c2ccccc2n1	H9c2 protect 55 (no result: HSV augment)
C=CCN1C(=O)/C(=C/c2ccc(-c3ccc(F)cc3)o2)SC1=S	none (no result: HSV augment)
CC[C@H](C)C(C(=O)N1CCN(C(=O)OC(C)(C)C)CC1)n1cc(C(Cc2ccc(O)cc2)NC(=O)OC(C)(C)C)nn1 (some centres not stated)	H9c2 protect 51
COC(=O)c1ccc(/C=C/c2ccc3cccc(OC(C)=O)c3n2)cc1	V-ATPase pH 27.3
O=C(CSc1ccc2ccccc2c1)NCCc1ccc(O)c(O)c1	H9c2 protect 80
CCOC(=O)CSc1nnc(CSc2nc3sc4c(c3c(=O)[nH]2)CCC4)n1-c1ccccc1	none
Cc1cc(C(=O)N/N=C\c2cc(C(C)(C)C)ccc2O)n[nH]1	H9c2 protect 61.5 (no result: HSV augment)
O=C1CSC(c2ccccc2)N1Cc1ccccc1 (configuration not stated)	none (no result: HSV augment)
CCOc1ccc(-n2c(C)c(C(C)=O)c3cc(OC(C)=O)ccc32)cc1	H9c2 protect 50.1 (no result: HSV augment)
COc1ccc(C(=O)NCCS(=O)(=O)N2CCc3ccccc3C2)cc1	none (no result: pCIP destab, HSV augment)
CCOc1cccc2cc(C(N)=O)c(=N)oc12	none (no result: CR mimetic SO)
CCN(CC)C(=O)c1cccc(NC(=O)C2CCN(C(=O)c3cccs3)CC2)c1	none (no result: pCIP destab, HSV augment)
O=C(CN1CCN(Cc2ccccc2)CC1)Nc1ccc([N+](=O)[O-])cc1C(=O)Nc1ccccc1F	H9c2 protect 51
O=C(NCc1cccnc1)c1cccc(S(=O)(=O)N2CCCC2)c1	none (no result: HSV augment)
CC(C)[C@H](NC(=O)N1c2ccccc2NC(=O)[C@@H]1C(C)C)C(=O)N1CCC(C(=O)O)CC1	none (no result: HSV augment)
COc1cc(-c2cc(NC(C)=O)c3ncc(-c4cc(OC)c(OC)c(OC)c4)n3c2)cc(OC)c1OC	H9c2 protect 66.2 (no result: CR mimetic SO, pCIP destab, V-ATPase pH, HSV augment, MIN6 prolif)
Cc1ccc(/C=N/NC(=O)c2c(C)nc3ccc(Br)cn23)cc1	none (no result: HSV augment)
CSc1cccc(NC(=O)C2CCCN(S(C)(=O)=O)C2)c1 (configuration not stated)	none (no result: CR mimetic SO, pCIP destab, V-ATPase pH, HSV augment, MIN6 prolif)
Cc1cc(=O)[nH]c2cc(O)ccc12	none
Nc1nc(N2CCN(c3ccc(F)cc3)CC2)n[nH]1	none
O=C(Nc1cccc(-c2cnc3ccccc3n2)c1)c1ccccc1	none
N#Cc1c2ccc(OCC(N)=O)cc2n2ccccc12	MIN6 prolif 8.1
O=C(Nc1cccc(Cl)c1)c1nc[nH]c1C(=O)NCCN(CCNC(=O)c1[nH]cnc1C(=O)Nc1cccc(Cl)c1)CCNC(=O)c1[nH]cnc1C(=O)Nc1cccc(Cl)c1	none (no result: pCIP destab, HSV augment)
O=C(NCCc1ccc(F)cc1)C(=O)Nc1cc2c3c(c1)CC(=O)N3CCC2	H9c2 protect 53.3 (no result: pCIP destab, HSV augment)
O=C(NC(=S)NNC(=O)c1cnccn1)c1ccc(F)cc1	none
O=C(CNC(=O)c1ccccc1)N/N=C/c1cc(Br)ccc1O	H9c2 protect 58.6
CCOC(=O)N1CCN(S(=O)(=O)c2ccc(C(=O)NNc3nc4cc(C)cc(C)c4s3)cc2)CC1	H9c2 protect 56
O=C(CCc1nc2ccccc2c(=O)[nH]1)N1CCN(c2ccccc2Cl)CC1	H9c2 protect 63.9 (no result: pCIP destab, HSV augment)
CC(=O)Nc1ccc(N2CC(C)(C)C2=O)cc1	none
CC(=O)Oc1ccc2c(c1)c(C(C)=O)c(C)n2C	V-ATPase pH 18.4
CCOC(=O)c1c(NC(=O)COC(=O)c2ccc(Cl)nc2)sc(C(=O)N(C)C)c1C	none (no result: pCIP destab, HSV augment)
Cc1ccc(-c2n[nH]c(=O)c3ccccc23)cc1S(N)(=O)=O	H9c2 protect 57.1 (no result: HSV augment)
O=C(NN1C(=O)/C(=C/c2ccc(O)c(O)c2)SC1=S)c1ccccc1	H9c2 protect 65 (no result: HSV augment)
CN(CC(=O)Nc1ccc(F)cc1)C(=O)COC(=O)CCN1C(=O)C2CC=CCC2C1=O (configuration not stated)	none (no result: HSV augment)
CN(C)Cc1ccc(-c2nc3cccc4c3n2CCNC4=O)cc1	H9c2 protect 53.1 (no result: pCIP destab)
Cc1ccccc1-n1ncc2c1CC(C)(C)CC2NC(=O)CCN1CCCCC1=O (configuration not stated)	none (no result: HSV augment)
O=C(N/N=C/c1cc(Cl)ccc1O)c1ccccc1Br	H9c2 protect 76.6
C/C(=N\NC(=O)c1ccccc1-n1cccc1)c1ccccn1	H9c2 protect 69 (no result: CR mimetic SO, pCIP destab, V-ATPase pH, HSV augment, MIN6 prolif)
CCOc1ccc(S(=O)(=O)N2CCC(C(N)=O)CC2)c2ccccc12	V-ATPase pH 21.9
CC(C)COc1nc2ccccc2c(=O)n1OCC(=O)O	H9c2 protect 58 (no result: V-ATPase pH, HSV augment)
COC(=O)C1CCN(S(=O)(=O)c2cc3c4c(c2)CCN4C(=O)CC3)CC1	none (no result: CR mimetic SO, pCIP destab, HSV augment)
CCCOn1c(OCC(C)C)nc2ccccc2c1=O	none
CCOC(=O)Cc1csc(NC(=O)NC2(C(F)(F)F)Oc3ccc(Cl)cc3O2)n1 (configuration not stated)	H9c2 protect 62
CSCCC(NC(=O)c1ccco1)C(=O)NCC1CCCCC1 (configuration not stated)	none (no result: pCIP destab, HSV augment)
CCCCCn1nc(C(=O)OCC(=O)c2c(N)n(C)c(=O)n(C)c2=O)c2ccccc2c1=O	H9c2 protect 65.6
COc1ccc(Nc2nc(NCc3ccco3)nc(N/N=C/c3ccc(O)cc3)n2)cc1	H9c2 protect 51
COc1cccc(-c2nn(-c3ccccc3)cc2C(=O)Nc2nccs2)c1	H9c2 protect 62.6
O=C(CCC(=O)c1cccs1)Nc1ccccc1F	V-ATPase pH 19
CC(C)OC(=O)C1C(=O)CC(C)(O)C(C(=O)OC(C)C)C1c1ccc(F)cc1 (configuration not stated)	none
Cc1ccc(-c2n[nH]c(=O)c3ccccc23)cc1S(=O)(=O)NCCO	H9c2 protect 75.6
Cc1ccc(-c2noc(Cn3nc(C(=O)O)c4ccccc4c3=O)n2)cc1	none (no result: HSV augment)
CCOc1ccc(NC2OCC(O)C(O)C2O)c([N+](=O)[O-])c1 (configuration not stated)	none
COc1cc2nc3c4ccccc4n(CC#N)c3nc2cc1OC	none (no result: H9c2 protect, CR mimetic SO, V-ATPase pH)
CCCCc1nc2sc3c(c2c(=O)[nH]1)CCC3	H9c2 protect 69.9
Cc1cn([C@H]2C[C@H](O)[C@@H](/C=C/C(=O)NCCc3ccc4c(c3)OCO4)O2)c(=O)[nH]c1=O	none (no result: CR mimetic SO, pCIP destab, V-ATPase pH, HSV augment, MIN6 prolif)
CCOc1ccc(NC(=O)CN2CC(c3ccccc3)CC2=O)cc1 (configuration not stated)	none
